Whole data set: some 33,000 sequences, median “E-score (-0.5 to 0.5)” near -0.041, cut for the highest 2% near 0.37. Many of the other results were omitted from the sample, so the highest values are more common in it than they were.

From the supplement of paper PMC3334620 come the findings set out here.

The experiment deals with T1, Ecm22 (UniProt Q05958).
T1 sequence: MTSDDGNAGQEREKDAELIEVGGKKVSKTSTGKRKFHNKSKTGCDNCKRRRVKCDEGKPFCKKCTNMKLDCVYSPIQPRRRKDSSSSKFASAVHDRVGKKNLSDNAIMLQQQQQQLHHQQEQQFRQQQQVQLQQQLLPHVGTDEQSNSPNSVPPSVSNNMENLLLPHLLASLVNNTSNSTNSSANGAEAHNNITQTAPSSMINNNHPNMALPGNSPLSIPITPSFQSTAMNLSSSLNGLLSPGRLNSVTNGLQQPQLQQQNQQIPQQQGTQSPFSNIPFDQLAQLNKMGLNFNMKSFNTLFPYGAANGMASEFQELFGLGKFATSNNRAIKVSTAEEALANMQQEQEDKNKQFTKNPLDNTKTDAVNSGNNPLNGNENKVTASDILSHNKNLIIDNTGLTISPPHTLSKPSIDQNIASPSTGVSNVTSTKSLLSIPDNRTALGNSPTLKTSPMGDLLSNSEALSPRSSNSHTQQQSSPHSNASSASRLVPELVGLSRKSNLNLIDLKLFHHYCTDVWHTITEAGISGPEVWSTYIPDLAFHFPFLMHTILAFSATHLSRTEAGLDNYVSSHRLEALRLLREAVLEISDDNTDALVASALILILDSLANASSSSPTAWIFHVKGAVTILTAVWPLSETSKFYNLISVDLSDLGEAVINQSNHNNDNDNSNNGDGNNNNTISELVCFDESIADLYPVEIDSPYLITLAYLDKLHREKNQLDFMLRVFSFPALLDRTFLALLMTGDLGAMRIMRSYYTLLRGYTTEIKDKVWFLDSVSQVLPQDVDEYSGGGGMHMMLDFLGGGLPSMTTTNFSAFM
Briefly: PBM E-score (8-mer binding enrichment) (E-score (-0.5 to 0.5)); higher = stronger / more preferred TF binding. The note with it: protein concentration: 200 nM; construct: GST-full length. The method, then:
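Universal 'all 10-mer' protein binding microarrays (Agilent AMADID 015681) probed with GST-tagged S. cerevisiae TFs (full-length or DBD) made by in vitro transcription/translation (PURExpress), about 100-200 nM. Bound TF was detected with fluorescent anti-GST. Each ungapped 8-mer (which stands for itself and its reverse complement) is scored by the PBM enrichment score (E-score), a modified Wilcoxon-Mann-Whitney statistic from -0.5 to +0.5, computed with the Universal PBM Analysis Suite. Scale: above 0.35 generally sequence-specific binding.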
Consider CCAACGAC, for which the “PBM E-score” value worked out at 0.0154.

With AGAGAGCT, the “PBM E-score” value is -0.169.

Consider CACTGGGG, for which the “PBM E-score” value came to -0.267.

As for GATGAGGA, the “PBM E-score” value was -0.0394.

For the sequence TATATCGA, the “PBM E-score” value came out at 0.131.

Turning to AGTACCTC, the “PBM E-score” value is -0.19.

In the case of CGGGTTAC, the “PBM E-score” value worked out at 0.231.

Consider AACATCCG, for which the “PBM E-score” value was found to be 0.158.

Consider GACGTAGA, for which the “PBM E-score” value was -0.0256.

With TAACCCCA, the “PBM E-score” value is -0.181.

ATCGTTAC: the “PBM E-score” value is 0.264.

Take ACGAGCAG: the “PBM E-score” value turned out to be 0.383.

As for TACGACCA, the “PBM E-score” value was determined as 0.449.

In the case of CGTTACGA, the “PBM E-score” value was 0.403.

With CAAGCGGG, the “PBM E-score” value was -0.0323.

Turning to CCCGTACC, the “PBM E-score” value was determined as 0.446.

As to CTAACGAG, the “PBM E-score” value was 0.331.

Consider CTAACCGC, for which the “PBM E-score” value stood at 0.0805.

With CCGTCGTA, the “PBM E-score” value came out at 0.471.

On to CCACGAGC, for which the “PBM E-score” value is -0.0179.

Consider ACATACGC, for which the “PBM E-score” value was 0.221.

For the sequence AACGACGA, the “PBM E-score” value was found to be 0.444.

On to CGGGTCTC, for which the “PBM E-score” value was 0.00746.

On to CCTACGAA, for which the “PBM E-score” value was 0.192.

Regarding TCACGACA, the “PBM E-score” value is 0.00255.

For the sequence GTGTTTCA, the “PBM E-score” value was -0.0721.

Consider AAACTGTG, for which the “PBM E-score” value worked out at -0.214.

For the sequence AAACGACG, the “PBM E-score” value came out at 0.465.

In the case of AGTTCCAG, the “PBM E-score” value was -0.172.

CTCTAGAA: the “PBM E-score” value is -0.201.

Take AACGAAAG: the “PBM E-score” value stood at 0.399.

CGTTTAAC: the “PBM E-score” value was determined as 0.465.

As for CCCCTAGG, the “PBM E-score” value stood at -0.307.

For GAGCCACA, the “PBM E-score” value came out at -0.0887.

Consider TACGAGCA, for which the “PBM E-score” value amounted to 0.467.

Consider GTCTGGTA, for which the “PBM E-score” value is 0.00642.

Take CTACGGGC: the “PBM E-score” value is -0.0464.

Take GACGTACA: the “PBM E-score” value is 0.211.

For GAACGAAA, the “PBM E-score” value was 0.43.

For the sequence CGTTCAAC, the “PBM E-score” value is 0.377.

Turning to ACACGGGC, the “PBM E-score” value was -0.0743.

On to ATTGTAGA, for which the “PBM E-score” value was 0.0824.

On to AGGGCTAC, for which the “PBM E-score” value was found to be -0.117.

As to GGCATTCA, the “PBM E-score” value is -0.0839.

Regarding CCCCGTAA, the “PBM E-score” value is 0.211.

As to GGGTACGA, the “PBM E-score” value was determined as 0.491.

Consider GGAACGTA, for which the “PBM E-score” value is 0.353.

Regarding ACGGAATG, the “PBM E-score” value was 0.0826.

Take CAGAACGG: the “PBM E-score” value is 0.075.

GACCCGGA: the “PBM E-score” value is -0.17.

Consider TACATGGA, for which the “PBM E-score” value was -0.119.

Turning to GCTCGTTA, the “PBM E-score” value came to 0.373.

Turning to GATACGTA, the “PBM E-score” value was 0.253.

Regarding AATCTCGG, the “PBM E-score” value is 0.129.

As for CCACAGTC, the “PBM E-score” value worked out at -0.189.

On to ACCGTCTG, for which the “PBM E-score” value amounted to -0.112.

In the case of ACCGACAT, the “PBM E-score” value was found to be 0.217.

On to AAACGACC, for which the “PBM E-score” value was 0.45.

Turning to CGCAGAAG, the “PBM E-score” value came out at 0.00639.

Turning to ACATACGA, the “PBM E-score” value was 0.466.

On to CGTACGTA, for which the “PBM E-score” value came out at 0.367.

Regarding TCGTATCA, the “PBM E-score” value was determined as 0.463.

As for ATGTACGA, the “PBM E-score” value was determined as 0.477.

With CAAACGAA, the “PBM E-score” value came to 0.438.

AGGTCGGC: the “PBM E-score” value was -0.138.

Take AACGATAG: the “PBM E-score” value was 0.345.

Regarding AGGAGCGA, the “PBM E-score” value turned out to be 0.328.

In the case of AACGCTTG, the “PBM E-score” value was -0.121.

With GGGTACCA, the “PBM E-score” value was -0.317.

Regarding GCAGCCGC, the “PBM E-score” value is -0.0784.

ACCGTTTG: the “PBM E-score” value was 0.287.

Turning to CCTCATAG, the “PBM E-score” value is -0.183.

Regarding ATAAACGC, the “PBM E-score” value was 0.192.

Regarding ATATCGTC, the “PBM E-score” value came out at 0.0456.

On to AGCGCTAT, for which the “PBM E-score” value was -0.048.

With GTCTACCA, the “PBM E-score” value is -0.215.

AATCGCCC: the “PBM E-score” value was -0.0815.

Turning to CCTCTAAA, the “PBM E-score” value is -0.193.

Regarding GCCGTTTA, the “PBM E-score” value turned out to be 0.421.

As for CGCATACC, the “PBM E-score” value was 0.16.

Regarding CATACGCC, the “PBM E-score” value is 0.182.

Consider ACTGGTAA, for which the “PBM E-score” value was 0.0597.

Turning to ATACGAAG, the “PBM E-score” value is 0.466.

As to AAACGCTT, the “PBM E-score” value stood at 0.00074.

For the sequence CTCGCACC, the “PBM E-score” value was 0.31.

Take AAGAGGTC: the “PBM E-score” value was determined as -0.207.
